PPC-1+TRAIL kill: kills PPC-1 cancer cells in the presence of TRAIL; AID 1443; PPC-1 cells + TRAIL, ATPLite viability luminescence; cell killing (% activity), % at 4 µM or 5 µM; actives 0.41% (n = 220,000);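 active = cell killing above 50% in the first pass at 4 µM, then a duplicate retest at 5 µM averaging 50% or more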
Platelet DG rel: platelet dense granule release activity; human platelet-rich plasma, SFLLRN dense granule ATP release, luminescence; inhibition, %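 (compounds screened at 7.5 µM in platelet-rich plasma)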; actives 0.22% (n = 300,000); AID 1663;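 active = mean replicate score, as percent of positive control, at or above 50; inconclusive = mean below 50 but at least one replicate at or above 50; inactive = mean and every replicate below 50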
C8 TRAIL sens: caspase-8 TRAIL sensitization. AID 624354. actives 1% (n = 360,000). inhibition (viability loss, TRAIL sensitization), % at 10 µM. NB7+C8 cells + TRAIL, ATPlite viability luminescence;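 active = compounds causing at least 50% loss of cell viability in the single-dose screen, relative to plate controls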
STAT3 blocker: inhibitors of IL-6 induced STAT3 signaling; U3A cells, IL-6 STAT3-luciferase reporter, luminescence; host cell line lacks STAT1; inhibition, % at 5.5 µM; AID 862; actives 0.89% (n = 190,000);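 active = inhibition above the mean inhibition across all screened compounds plus 3 SD, cut at about 44% in these data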
STAT1 blocker: inhibitors of IFN-gamma induced STAT1 signaling; actives 0.35% (n = 200,000); inhibition, % at 5.5 µM; NIH 3T3 STAT1-luciferase reporter, luminescence; AID 920;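 active = inhibition above a set limit, the mean inhibition across all tested compounds plus 3 SD, cut at about 34% in these data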
Numbers stand for hits; 0 = inactive; ? = inconclusive; - = no result shown. Only some compounds are listed: those with a hit (about 1.6% of all), similar ones and a draw of the others.

SMILES	PPC-1+TRAIL kill	Platelet DG rel	C8 TRAIL sens	STAT3 blocker	STAT1 blocker
CCc1nc2c(OCc3ccc(Cl)cc3Cl)cccn2c1N(C)C(=O)CC(C)C	-	-	0	-	-
COc1cc(C(c2sc3nc(C)nn3c2O)N2CCOCC2)cc(OC)c1OC (centres undefined)	-	67	0	0	0
CCc1ccc(-c2cn3nc(C)c(C)nc3n2)cc1	-	0	56	110	85
O=[N+]([O-])c1nn(-c2ccc3c(c2)OCCO3)n(O)c1=Nc1ccccc1	0	0	0	90	46
CCc1nnc(NC(=O)CSc2nc3c(cc2C#N)CCCC3)s1	0	0	58	0	0
Cc1ccc(C(=O)Sc2cccccc2=O)cc1	-	0	61	-	-
O=C(Nc1ccc(NC(=O)c2cccs2)cc1)c1cccs1	-	0	0	-	-
S=C(N/N=C/c1ccc2ncccc2c1)Nc1cccnc1	0	0	0	68	39
COc1cc2c(cc1OC)-c1cc(NC3CC3)nc(=O)n1CC2	0	0	0	0	0
CCn1c(NC(=O)c2ccc(F)cc2)c2ccccc2nc1=O	0	0	0	0	0
COc1ccc(NC(=O)C2CCCN2S(=O)(=O)c2ccc3c(c2)C(C)(C)C(=O)N3C)cc1 (centres undefined)	-	-	0	-	-
CCCCCCCCCCCCC/C=C/[C@@H](O)[C@@H](N)CO	-	0	71	-	-
CC(=O)c1ccc(N2CCN(c3ccc4cc(S(=O)(=O)N5CCC(C)CC5)ccc4n3)CC2)cc1	-	0	60	-	-
CN(C)CCNC(=O)c1cc2c(s1)-c1ccc(Cl)cc1SC2	-	0	97	-	-
COc1cc(NC(=O)c2cccs2)c(C(=O)OCC(=O)c2cc(C)n(-c3ccccc3)c2C)cc1OC	0	0	0	70	36
COc1ccc(CN2C(=O)C(CC(=O)NCCc3ccccn3)CC(C(=O)N3CCCCCC3)=C2C)cc1 (centres undefined)	-	-	0	-	-
COC(=O)c1cc(NC(=O)Cc2ccc(OC)c(OC)c2)cc(C(=O)OC)c1	0	0	0	0	0
CC(C)(C)c1ccc2c(c1)OC(C(=O)N/N=C\c1ccc[nH]1)CO2 (centres undefined)	-	0	61	-	-
O=C1Nc2cc(C(=O)NCCCN3CCCC3)ccc2S/C1=C/c1ccccc1F	-	0	0	-	-
Cc1nn(-c2ccccc2)c(Cl)c1CN(C(=O)CCl)c1cccc2ccccc12	0	0	97	0	0
Cc1ccccc1CNC(=O)C1CCC(=O)N(CC2CCCCC2)C1 (centres undefined)	-	0	0	-	-
Cc1ccc2nc3sc(C(=O)N4CCOCC4)c(N)c3cc2c1	0	0	0	89.9	50.4
COc1ccc2c(c1OC)C(=O)N1c3ccccc3SC21 (centres undefined)	0	0	0	0	0
O=C(Cn1ncc(Cl)c(Cl)c1=O)c1ccc2c(c1)OCCO2	-	-	89	-	-
CCOc1ccc2nc(NC(=O)c3ccco3)sc2c1	-	50	60	-	-
SMILES	PPC-1+TRAIL kill	Platelet DG rel	C8 TRAIL sens	STAT3 blocker	STAT1 blocker
Cc1ccc(NC(=O)Cn2c(O)c(N=NC(=O)c3cc4ccccc4cc3O)c3ccccc32)cc1	0	-	70	0	0
O=C(CN(c1cccc([N+](=O)[O-])c1)S(=O)(=O)c1ccccc1)NCc1cccnc1	-	0	0	-	-
O=C(c1ccc(N2CCOCC2)c([N+](=O)[O-])c1)N1CCN(c2ccccc2)CC1	-	-	0	-	-
CCOc1ccc(NC2=CC(=O)C(=O)c3ccccc32)cc1	-	-	74	-	-
O=C(Nc1cccc(C(=O)NC2CC2)c1)c1ccccc1	-	-	0	-	-
COc1ccc(-c2nc(-c3ccncc3)no2)cc1	-	0	0	-	-
Cc1ccc2oc(-c3ccccc3)c(C(=O)O)c(=O)c2c1	0	0	57	0	0
Cc1ccc(C2CC2c2n[nH]c(=S)n2-c2ccc(C)cc2)cc1 (centres undefined)	0	0	0	0	0
C/C(=N\Nc1nc2ccccc2[nH]1)c1ccccn1	-	0	58	-	-
CC(=O)Nc1cc(OC(C)=O)c2nonc2c1OC(C)=O	0	-	0	0	95
COC(=O)c1ccc(C2c3[nH]c4ccccc4c3C[C@H]3C(=O)N(C)CC(=O)N23)cc1 (some centres undefined)	-	0	0	-	-
C/C(=N\NC(=O)COc1ccc(C(C)(C)C)cc1)c1ccc(-n2ccnc2)cc1	0	0	59	0	0
CC(C)(C)NCCC(O)c1cc(C(F)(F)F)nc2c(C(F)(F)F)cccc12 (centres undefined)	-	-	91	-	-
O=[N+]([O-])c1ccc(S(=O)(=O)Nc2ccccn2)cc1	-	0	0	-	-
COc1cccc(C(=O)Nc2nnc(SCC(=O)NC3CC3)s2)c1	-	0	0	-	-
CCc1ccc(Nc2n[n+](-c3ccccc3)c(-c3ccc(N(CC)CC)cc3)s2)cc1	-	0	53	-	-
O=C(Nc1ccc2c(c1)OCCO2)c1ccc(Cl)cc1Cl	-	0	72	-	-
CCC(C)C(NC(=O)C(Cc1ccc(O)cc1)NC(=O)OCc1ccccc1)C(=O)OC (centres undefined)	-	-	0	-	-
O=C(c1ccc(Cl)c(S(=O)(=O)N2CCCCC2)c1)N1CCCC(C(F)(F)F)C1 (centres undefined)	-	-	0	-	-
COc1ccc(C(C)(O)c2nc(-c3cccc(C(F)(F)F)c3)cs2)cc1 (centres undefined)	-	-	0	-	-
Cc1ccc2c(c1)Cc1nc3ccccc3nc1-2	0	0	59	72	61
CN(C)CCNC(=O)c1cccc(-c2cnc3c(NC=O)cc(-c4ccc(F)cc4)cn23)c1	-	-	0	-	-
CCc1nc2c(OCc3ccc(Cl)cc3)cccn2c1N(C)C(=O)c1ccc2c(c1)OCO2	-	-	0	-	-
O=C(Nc1nc(-c2nc3ccccc3s2)cs1)C1CC1	0	0	52	0	0
CC1CCC(NC(=O)C2CCC(CNS(=O)(=O)c3ccc4c(c3)C(C)(C)C(=O)N4C)CC2)CC1 (centres undefined)	-	-	0	-	-
SMILES	PPC-1+TRAIL kill	Platelet DG rel	C8 TRAIL sens	STAT3 blocker	STAT1 blocker
O=C(Nc1c[nH]c(=O)[nH]c1=O)c1ccccc1Cl	-	0	0	-	-
O=C(Nc1nc2cc3c(cc2s1)OCCO3)c1ccco1	-	0	88	-	-
O=C(O)c1cc(-c2ccc3c(c2)OCO3)nc2ccc(Cl)cc12	-	0	0	-	-
CSCCC(C(=O)Nc1c(C)cccc1C)N1CCN(c2ccc(F)cc2)CC1 (centres undefined)	-	-	0	-	-
C/C(=N\Nc1nc2ccccc2[nH]1)c1cc2ccccc2o1	0	0	59	0	0
O=C(O)CCCCCCC1C(=O)NC(=O)N1CCC(O)C1CCCCC1 (centres undefined)	0	88	0	0	0
CCCc1nc2nc(C)c(NS(=O)(=O)c3ccc([N+](=O)[O-])cc3)c(=O)n2[nH]1	-	0	0	-	-
O=C(NC1CC1)C1CCN(S(=O)(=O)c2ccc(Cl)c([N+](=O)[O-])c2)CC1	-	-	64	-	-
O=C1C=C(NCc2ccccc2)c2ccccc2C1=O	0	0	0	0	0
CN1CCN(C(=O)c2cccn(Cc3c(Cl)cccc3Cl)c2=O)CC1	-	0	0	-	-
O=C(Nc1ccccc1F)c1c[nH]c(=O)[nH]c1=O	0	66	0	-	-
